Test results published in PubChem BioAssay (NCATS).
Residues, ends and D or L forms follow the SMILES beside them.

target: Lysosomal acid glucosylceramidase (Homo sapiens) (UniProt P04062); assay: Glucocerebrosidase-p2 (AID 348); details: purified GBA, blue fluorogenic substrate, 40 min
Procedure, shortened: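 Compounds titrated from 0.6 nM upwards against 0.2 nM enzyme in pH 5.9 citric acid/KH2PO4, taurocholate, tween-20; blue fluorogenic substrate 80 uM, 40 min room temperature, stopped and read Ex 365/Em 440 for AC50.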
Potency is the fitted concentration of half-maximal effect.

Chain of Lysosomal acid glucosylceramidase (Homo sapiens) (P04062 whole entry, looked up): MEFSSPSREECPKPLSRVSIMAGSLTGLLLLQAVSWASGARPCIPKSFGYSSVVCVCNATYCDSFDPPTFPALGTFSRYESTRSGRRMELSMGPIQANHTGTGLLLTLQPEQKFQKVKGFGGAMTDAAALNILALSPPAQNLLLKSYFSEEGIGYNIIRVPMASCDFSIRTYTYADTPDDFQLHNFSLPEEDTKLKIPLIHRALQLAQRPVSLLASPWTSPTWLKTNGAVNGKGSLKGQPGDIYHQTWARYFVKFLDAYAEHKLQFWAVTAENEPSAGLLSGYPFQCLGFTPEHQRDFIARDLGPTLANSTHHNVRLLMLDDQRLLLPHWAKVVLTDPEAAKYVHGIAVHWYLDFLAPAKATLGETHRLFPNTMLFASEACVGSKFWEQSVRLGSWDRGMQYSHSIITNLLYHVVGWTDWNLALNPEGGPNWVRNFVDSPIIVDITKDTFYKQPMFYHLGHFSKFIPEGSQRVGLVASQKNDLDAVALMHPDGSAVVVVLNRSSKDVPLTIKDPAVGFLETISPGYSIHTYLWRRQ

Potency, inactive:
O=C(O)c1cc(-c2ccc3cc4c(cc3c2)OCO4)nc2ccccc12 > 11.4 µM
c1cc(NNc2cccc(-c3nn[nH]n3)c2)cc(-c2nn[nH]n2)c1 > 11.4 µM
O=C(O)c1ccc(OCc2ccccc2)c(Cl)c1 > 11.4 µM
Oc1ccc(Cl)cc1C=Nc1cnc2ccccc2c1 > 11.4 µM
N[C@H]1[C@@H](C(=O)O)[C@H]2C=C[C@H]1C2 > 11.4 µM
Cc1ccc(S(=O)(=O)Oc2cc(N)c3c(n2)CCC3)cc1 > 11.4 µM
CN(C)CCCNc1ncnc2nc[nH]c12 > 11.4 µM
CCc1c(O)c2c(c(O)c1C(C)=O)C(=O)c1c(cc(O)c(C(=O)O)c1C(=O)O)C2=O > 11.4 µM
CC1(C)[C@@H]2CC[C@]1(C)[C@@H](OC(=O)/C=C\c1ccccc1)C2 > 11.4 µM
CCCCN(c1ccccc1)c1ncnc2c1cnn2C > 11.4 µM
C[C@H](Br)C(=O)c1ccc2cc(Br)c3ccccc3c2c1 > 11.4 µM
NCC(=O)NC1(C(=O)O)CCCC1 (HELM PEPTIDE1{G.[O=C(O)C1(N[*:1])CCCC1]}$$$$V2.0) > 11.4 µM
COc1ccc([C@H](O)c2ccccn2)cc1 > 11.4 µM
Cn1c(=O)c2c(ncn2CN2CCN(Cn3cnc4c3c(=O)n(C)c(=O)n4C)CC2)n(C)c1=O > 11.4 µM
CSc1ncnc2c1ncn2[C@@H]1O[C@@H](CO)[C@H](O)O[C@@H]1O > 11.4 µM
